The list is not random: actives were taken first. Their share in the collection is about 11%.
AMA1-RON2 inh – disrupts binding of P. falciparum AMA1 to RON2. 360,000 tested, 0.2% active. AID 720542. Potency, µM (highest dose often 58.2 µM), actives largely listed as inhibitors. AlphaScreen AMA1-biotinylated RON2 peptide binding; further: nearly all actives have a fitted effect of over 45% in size
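AMA1 (3D7) with his tag at 25 nM final met compounds first, then biotinylated RON2 peptide at 25 nM; detection used donor plus acceptor beads, 10 µg/mL apiece, read by AlphaScreen after 30 min at room temperature.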
Pf growth 96h – P. falciparum growth inhibition at 96 hours. P. falciparum luciferase reporter growth, 96 h. AID 504834. 320,000 tested, 6.9% active. Potency, µM (series often up to 28.7 µM), actives largely listed as inhibitors
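Readout is luminescence from an integrated firefly luciferase in P. falciparum. Red cells, 2% hematocrit and 0.05% parasitemia final, were cultured with compound through two parasite generations (96 hours) at 37 C, 5% CO2.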
Pf growth 48h – inhibits P. falciparum growth in the first generation, 48 h; P. falciparum luciferase growth in erythrocytes, 48 h; Potency, µM (highest dose often 28.7 µM), usual class: inhibitors; 310,000 tested, 5.9% active; AID 504832
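In quantitative HTS format, infected erythrocytes bearing luciferase-reporter parasites were treated for a single generation at 37 C. Luminescence after adding detection reagent served as the growth measure.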
NS1 inh – influenza NS1 inhibition. Potency, µM (series often up to 46.1 µM). 270,000 tested, 0.4% active. AID 2326; calls by dose curve; further: actives are rising curves; nearly all actives have a fitted effect of over 50% in size
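OD600 was taken as the measure of yeast growth restored by compound in an NS1-expressing S. cerevisiae strain. Cells had been washed out of glucose medium and diluted 1:100 into galactose -URA medium, pH 6.0.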
Sm TGR inh – blocks Schistosoma mansoni thioredoxin glutathione reductase. Potency, µM (doses to about 114 µM), most hits filed as inhibitors. AID 485364. 360,000 tested, 3% active. Q962Y6. purified TGR, DTNB reduction, TNB absorbance 405 nm; further: nearly all actives have a fitted effect of over 60% in size
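Kinetic colorimetric format: TGR-catalysed, NADPH-driven DTNB reduction monitored via TNB absorbance. Enzyme dispensed at 20 nM; compound exposure 15 min at room temperature before reaction start.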
Hits are given with their value; [ ] = remark or other dose. Unless noted, the call rests on the fitted dose curve; in most records, active means well fitted curve in the direction sought with a large enough effect; inconclusive means small, poorly fitted or top-dose-only effect, or another doubt; inactive means no such curve, though single readings can be large; an effect the other way counts as inactive or inconclusive.

For COc1ccc(OC)c(NS(=O)(=O)c2ccc3[nH]c4c(c3c2)CCCCC4)c1 the results were Sm TGR inh inactive.
`Cc1noc(C)c1S(=O)(=O)NCCN1CCN(c2ccccc2)CC1` gave AMA1-RON2 inh inactive, Pf growth 96h 12µM, Pf growth 48h inactive, NS1 inh inactive and Sm TGR inh inactive.
Screening O=C(Cn1cnc2ccccc21)Nc1ccc2c(c1)OCCCO2 returned AMA1-RON2 inh inactive, Pf growth 96h inactive, Pf growth 48h inactive and Sm TGR inh inactive.
Screening O=C(NC1CCN(S(=O)(=O)c2ccc(F)cc2)CC1)c1ccc(F)cc1 returned AMA1-RON2 inh inactive, Pf growth 96h 11.7µM, Pf growth 48h inactive, NS1 inh inactive and Sm TGR inh inactive.
Screening CCN(CC(=O)Nc1c(C(=O)OC)[nH]c2ccc(C)cc12)c1ccc2c(c1)OCO2 returned AMA1-RON2 inh inconclusive, Pf growth 96h inconclusive, Pf growth 48h 13.1µM, NS1 inh inactive and Sm TGR inh 50.1µM.
Screening CC(C)(C)c1ccc(/C=N/NC(=O)C[n+]2ccccc2)cc1 returned AMA1-RON2 inh inactive, Pf growth 96h inactive, Pf growth 48h inconclusive, NS1 inh inactive and Sm TGR inh inactive.
For O=C1C2CCCN2c2ccc(S(=O)(=O)N3CCOCC3)cc2N1Cc1ccccc1F (stereo unspecified) the results were AMA1-RON2 inh inactive, Pf growth 96h 12µM, Pf growth 48h inconclusive, NS1 inh inconclusive and Sm TGR inh inactive.
`CC1(C)CC2CC(C)(CN2S(=O)(=O)c2ccc(C(=O)Nc3cc(S(=O)(=O)N4CCOCC4)ccc3Cl)cc2)C1` (stereo unspecified) gave AMA1-RON2 inh inactive, Pf growth 96h 2.62µM, Pf growth 48h 3.7µM, NS1 inh inconclusive and Sm TGR inh inactive.
Screening CCN(CC)CCn1c(NC(=O)c2ccccc2O)nc2ccccc21 returned AMA1-RON2 inh inactive, Pf growth 96h inactive, Pf growth 48h inactive, NS1 inh inactive and Sm TGR inh 44.7µM.
Cc1cc(N=Nc2ccc(Cl)cc2)cc(CN2CCCC2)c1O was read as AMA1-RON2 inh inconclusive, Pf growth 96h 0.294µM, Pf growth 48h 0.233µM, NS1 inh inactive and Sm TGR inh inconclusive.
COc1ccc(C(=O)NNC(=O)c2ccc(C)cc2)cc1S(=O)(=O)N1CCCC1 was read as AMA1-RON2 inh inactive, Pf growth 96h inactive, Pf growth 48h inactive and Sm TGR inh inactive.
For OC(COc1ccccc1)CN1CCCC1 (stereo unspecified) the results were AMA1-RON2 inh inactive, Pf growth 96h inactive, Pf growth 48h inactive and Sm TGR inh inactive.
Screening CCOc1ccc(/C=N/Nc2cc(N3CCOCC3)nc(C)n2)c(O)c1 returned AMA1-RON2 inh inactive, Pf growth 96h 6.6µM, Pf growth 48h inactive, NS1 inh inactive and Sm TGR inh inactive.
COc1ccc(-c2nn(-c3ccccc3)cc2C(=O)O)cc1 was read as AMA1-RON2 inh inactive, Pf growth 96h inactive, NS1 inh inactive and Sm TGR inh inactive.
`COc1ccccc1C(=O)O/N=C(/c1ccncc1)c1ccc([N+](=O)[O-])cc1` gave AMA1-RON2 inh inactive, Pf growth 96h 5.22µM, Pf growth 48h inconclusive, NS1 inh inactive and Sm TGR inh inactive.
Screening c1ccc(CSCc2cn3ccsc3n2)cc1 returned AMA1-RON2 inh inactive, Pf growth 48h inactive, NS1 inh inactive and Sm TGR inh inactive.
`COc1ccccc1/C=C/C(=C1/C(=O)N(c2ccccc2)N=C1C)c1ccc(C)cc1` gave AMA1-RON2 inh inactive, Pf growth 96h 12µM, Pf growth 48h inactive, NS1 inh inactive and Sm TGR inh inactive.
Screening COC(=O)CSc1nc(N)c(C#N)c(-c2ccco2)c1C#N returned AMA1-RON2 inh inactive, Pf growth 96h inactive, Pf growth 48h inactive, NS1 inh inactive and Sm TGR inh inconclusive.
Screening C#Cc1ccc([C@H]2C=C(C(=O)NC3CC3)O[C@@H](OCC)[C@@H]2CCCO)cc1 returned AMA1-RON2 inh inactive, Pf growth 96h inconclusive, Pf growth 48h inconclusive, NS1 inh inactive and Sm TGR inh inactive.
`CCNC1CCC(Nc2ccnc3cc(Cl)ccc23)CC1` (stereo unspecified) gave AMA1-RON2 inh inactive.
For CC(=O)Nc1cccc(-c2ccnc3c2CC(C(=O)NCCC(F)(F)F)O3)c1 (stereo unspecified) the results were AMA1-RON2 inh inactive.
For CC1N(C)c2cc(NC(=O)c3ccco3)c(P(=O)(Nc3ccc([N+](=O)[O-])cc3)N3CCOCC3)cc2C1(C)C (stereo unspecified) the results were AMA1-RON2 inh inactive, Pf growth 96h 9.28µM, Pf growth 48h 5.86µM, NS1 inh inactive and Sm TGR inh inactive.
`Cc1ccc(CNC(=O)CCc2c(C)nn(-c3ccc(N4CCCCC4)nn3)c2C)cc1` gave Sm TGR inh inactive.
O=[N+]([O-])c1cc(Br)cc(C=Nc2ccc3c(c2)OCO3)c1O was read as AMA1-RON2 inh inactive, Pf growth 96h inactive, Pf growth 48h inactive, NS1 inh inactive and Sm TGR inh 18µM.
`O=P(OC1CCCCC1)(OC1CCCCC1)C(O)c1ccc(Cl)cc1Cl` (stereo unspecified) gave AMA1-RON2 inh inactive, Pf growth 48h 1.85µM, NS1 inh inconclusive and Sm TGR inh inactive.
Screening O=C(Cn1c2[n+](c3ccc(C(F)(F)F)cc31)CCCCC2)Nc1ccccc1 returned AMA1-RON2 inh inactive, Pf growth 96h inconclusive, Pf growth 48h inconclusive, NS1 inh inactive and Sm TGR inh inactive.
Screening CC(=O)NC(=O)NC1OC(=O)C(Cl)=C1Cl (stereo unspecified) returned AMA1-RON2 inh inactive, Pf growth 96h inactive, Pf growth 48h inconclusive, NS1 inh inactive and Sm TGR inh 3.5µM.
For C1=CC2(C=C1)OC21CCC2(C=CC3(C2)OC3C2CCCCC2)CC1 (stereo unspecified) the results were AMA1-RON2 inh inactive.
C=CCn1c(SCC(=O)c2ccc(CNC(C)=O)o2)nc2ccccc2c1=O was read as AMA1-RON2 inh inactive, Pf growth 96h 15µM, NS1 inh inactive and Sm TGR inh inconclusive.
`O=C(C[n+]1ccccc1)N/N=C/c1ccc(Cl)cc1` gave AMA1-RON2 inh inactive, Pf growth 96h 7.4µM, Pf growth 48h inconclusive and Sm TGR inh inactive.
CCC(C)NS(=O)(=O)c1ccc(NC(=O)Cc2ccc(OC)cc2)cc1 (stereo unspecified) was read as AMA1-RON2 inh inactive, Pf growth 96h inconclusive, Pf growth 48h inactive, NS1 inh inactive and Sm TGR inh inactive.
Screening CC1Cc2cc(S(=O)(=O)N3CCC(C(=O)N(C)Cc4ccco4)CC3)ccc2N1C(=O)C1CCC1 (stereo unspecified) returned AMA1-RON2 inh inactive, Pf growth 96h inconclusive, Pf growth 48h 11.7µM, NS1 inh inactive and Sm TGR inh inconclusive.

Screening data as filed in PubChem BioAssay.
